Sm TGR block: inhibitors of Schistosoma mansoni thioredoxin glutathione reductase. hit rate 3% among 360,000. Q962Y6. purified TGR, DTNB reduction, TNB absorbance 405 nm. Potency, µM (series often up to 114 µM), for the others: top-dose activity change, negative = inhibition, usual class: inhibitors; note: % is set by controls: 0 for no effect and ±100 for the full control effect; nearly all actives have a fitted effect of over 60% in size
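First, TGR (20 nM dispensed) and NADPH were mixed with compound. Second, a 15 min room-temperature incubation followed. Third, further NADPH and then DTNB were added to start the reaction. Finally, TNB absorbance was monitored kinetically.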
SARS PLpro yeast: inhibitors of SARS-CoV papain-like protease in yeast. S. cerevisiae expressing SARS-CoV PLpro, growth rescue. Potency, µM (series often up to 32.9 µM), inactives show at the top dose activity, positive = growth rescue, usual class: activators. hit rate 0.19% among 330,000. AID 485353; calls by dose curve; note: 0% is about no effect; nearly all actives have a fitted effect of over 55% in size
Pf growth 96h: inhibits malaria parasite growth, 96 h | P. falciparum luciferase reporter growth, 96 h | Potency, µM (series often up to 28.7 µM), for the others: at the highest dose activity change, negative = inhibition, hits mostly inhibitors | hit rate 6.9% among 320,000 | AID 504834; note: % is set by controls: 0 for no effect and ±100 for the full control effect
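Two-generation exposure (96 h) targets delayed-death phenotype. Reporter parasites carrying integrated firefly luciferase, in red cells at 2% hematocrit and 0.05% parasitemia final, kept at 37 C, 5% CO2; luminescence loss indicates inhibition.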
Pf growth 48h: P. falciparum growth inhibition at 48 hours (one generation). hit rate 5.9% among 310,000. Potency, µM (top dose mostly 28.7 µM), without a hit: top-dose activity change, negative = inhibition, hits mostly inhibitors. P. falciparum luciferase growth in erythrocytes, 48 h; note: % is set by controls: 0 for no effect and ±100 for the full control effect
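Compounds are pin-transferred into medium, infected erythrocytes (2% hematocrit, 0.1% parasitemia final) are added, and plates sit one parasite generation at 37 C in 5% CO2. Detection reagent is then added and luminescence measured.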
* marks the source's active call; other numbers are inactive results; u = inconclusive; x = no result shown; [ ] = another dose, or the depositor's remark. Shown are actives, neighbours in structure and some others; about 12% of the full set was active somewhere. Unless noted, calls come from the whole dose curve; as a rule, active = well fitted curve in the direction sought with a large enough effect; inconclusive = small, poorly fitted or top-dose-only effect, or another doubt; inactive = no such curve, though single readings can be large; an effect the other way counts as inactive or inconclusive. Potency is the fitted concentration of half-maximal effect.

SMILES	Sm TGR block	SARS PLpro yeast	Pf growth 96h	Pf growth 48h
COc1cccc(N(CC(=O)NCCSc2ccccn2)S(=O)(=O)c2ccccc2)c1	-2%	1%	5%	13µM*
O=S(=O)(NCc1ccccc1)c1ccc(S(=O)(=O)N(Cc2ccccn2)C2CCCC2)cc1	-5%	3%	u	10µM*
CCn1nnc(NC(=O)c2ccc(C(C)(C)C)cc2)n1	0%	-4%	10%[5.75 µM]	2.9µM*
Fc1cccc(/C=N/Nc2nc3ccccc3[nH]2)c1	-8%	-2%	u	0%
Cc1ccc(S(=O)(=O)Nc2ccccc2CNc2ccccn2)cc1	4%	-19%	6.6µM*	13µM*
COc1ccc(C2CC(c3cccs3)=NN2C(=O)c2ccco2)cc1OC (stereo unspecified)	-21%	1%	0.13µM*	0.26µM*
Cc1ccc(NC(=O)c2ccc(C)cc2)cc1	2%	4%	163%	129%
Cc1ccc(S(=O)(=O)NCCc2nnc3ccc(SCc4ccc(F)cc4)nn23)cc1	-5%	x	x	x
O=[N+]([O-])c1cccc(/C=C2\CCC(/C=N/Nc3ccc4ccccc4n3)=C2N2CCOCC2)c1	-7%	-1%	0.41µM*	u
CC(C)(C)[C@H]1COC(=O)[C@H](Cc2ccc(F)cc2)CC/C=C/C[C@@H](CC(=O)N[C@H](CO)Cc2ccccc2)C(=O)N1	x	-1%	x	x
Cc1ccc(C(=O)COc2ccccc2-c2ccccc2)cc1	-3%	-8%	7%	u
S=C1NC[C@H](c2ccccc2)N1CC1CCCCC1	-4%	-2%	8.3µM*	u
CCC(CO)NCc1ccc(-c2ccccc2)cc1 (stereo unspecified)	0%	3%	3.7µM*	14%
CC(=O)c1cccc(NC(=O)c2noc3c2CSc2ccccc2-3)c1	11µM*	x	x	x
O=C(COC(=O)C1(c2ccccc2)CC1)N1CCN(c2ccc(F)cc2)CC1	4%	-2%	10µM*	-9%
CS(=O)(=O)N(CC(=O)N1CCOCC1)Cc1ccc(Cl)cc1	-7%	1%	7.4µM*	-2%
Cc1ccccc1C(=O)OCc1cc(=O)n2nc(C(C)C)sc2n1	5%	x	x	x
CCc1cc(C(=O)c2ccc(Br)cc2)c(NC(=O)CN(CC)CC)s1	14%	7%	8.3µM*	5.9µM*
CCOc1ccccc1N(CC(=O)Nc1ccc2c(c1)OCCO2)S(C)(=O)=O	0%	-3%	4.1µM*	-8%
CC(=O)Nc1c2c(nn1-c1ccc(F)cc1)CSC2	-8%	7%	18%	33%
CCc1ccc2oc(C(=O)NCCc3ccc(OC)c(OC)c3)cc(=O)c2c1	1%	x	x	x
c1ccc(-c2cc3cc4c(cc3cn2)OCO4)cc1	x	1%	x	x
C#CCOCCOCCOCCNc1nc(N2CCN(C(=O)[C@H](CCCCN)n3cc(C(N)[C@H](C)CC)nn3)CC2)nc(N2CCN(C(=O)[C@H](CCC(=O)O)n3cc(C(N)[C@H](C)CC)nn3)CC2)n1 (stereo partly specified)	16µM*	1%	7%	u
CC(=O)Nc1sc(C)c(C)c1C(=O)OCC(=O)N(CCC#N)c1cc(C)cc(C)c1	-2%	-3%	u	u
COc1ccc(Cl)cc1Nc1nc(-c2sc(NC(=O)c3ccco3)nc2C)cs1	11%	-2%	5.9µM*	15µM*
SMILES	Sm TGR block	SARS PLpro yeast	Pf growth 96h	Pf growth 48h
Cc1c(C2Nc3ccccc3NC3=C2C(=O)CC(C)(C)C3)cnn1C (stereo unspecified)	-4%	-39%	5.9µM*	u
Oc1ccccc1CN(CCc1ccccc1)Cc1ccccc1	0%	-17%	u	u
CN(Cc1ccccc1F)c1nc(-c2cccnc2)nc2ccccc12	0%	-13%	u	u
CCOC(=O)N1CCN(C(=O)CN(c2cc(C)ccc2OC)S(=O)(=O)c2ccc(C)cc2)CC1	3%	x	x	x
COc1ccc(OC)c(Nc2nc(NCCCN(C)C)nc(N)c2[N+](=O)[O-])c1	-5%	1%	12µM*	13µM*
N#Cc1ccc(CSc2ccc(S(=O)(=O)N3CCCCCC3)cn2)cc1	6%	-4%	76%	43%
COc1cc(CNCCc2ccc(S(N)(=O)=O)cc2)ccc1OCc1ccc(Cl)cc1	0%	-8%	6.6µM*	8.3µM*
CCOC(=O)c1cccc(NC(=O)NC2COc3ccccc3C2)c1 (stereo unspecified)	2%	x	x	x
Cc1ccc(C(=O)C(C)Oc2cccc(NC(=O)c3ccco3)c2)cc1 (stereo unspecified)	-12%	-55%	-2%	2.9µM*
F/C(COc1ccc2c(c1)[nH]c1ccccc12)=C1/CN2CCC1CC2	x	x	11µM*	u
COC(=O)CC1C(=O)NCCN1C(=S)Nc1ccc(F)cc1 (stereo unspecified)	17%	0%	3.7µM*	24%
Cc1ccc(C)c(NC(=O)Cc2nc(CNCC(C)C)cs2)c1	u	-8%	3%	1%
COC(=O)c1ccc(/C=C/C(=O)c2ccc(OC)c(OC)c2)cc1	3%	-17%	u	10µM*
COc1ccc2[nH]cc(CCn3ccc(=O)c(C)c3C)c2c1	-10%	1%	u	u
CCC(CC)C(=O)Nc1c(C(=O)N2CCN(c3ccccc3)CC2)oc2ccccc12	1%	-9%	-9%	10µM*
CN(CC1CCCO1)S(=O)(=O)c1ccc(C(=O)Nc2nnc(-c3ccccc3)o2)cc1 (stereo unspecified)	7%	-6%	u	u
C#CC[N+](CC)(CC)CC#Cc1cccc(Cl)c1	-6%	-2%	u	10µM*
C1=C(c2c[nH]c3ccccc23)CCNC1	-2%	-1%	6%	9.3µM*
CCCCCCn1nc(C(=O)OCC(=O)c2c(N)n(C)c(=O)n(C)c2=O)c2ccccc2c1=O	-4%	0%	13µM*	12µM*
CC(=O)c1ccc(OCc2cc(C(=O)N(C)C3CCOC3)no2)cc1 (stereo unspecified)	-3%	0%	12µM*	5%
O=C(N/N=C/c1cc(Cl)cc(Cl)c1O)c1ccncc1	-24%	-7%	2.3µM*	13µM*
O=[N+]([O-])c1ccc(Cl)c(S(=O)(=O)NCCc2ccccn2)c1	x	1%	x	x
O=C(CCN1C(=O)/C(=C/c2ccccc2F)SC1=S)NCCCn1ccnc1	-21%	0%	u	u
COc1ccc(NC(=O)CN2CCN(CC(=O)Nc3ccc(OC)c(OC)c3)CC2)cc1	-20%	-2%	1%	-5%
Cn1c(=O)c2c(nc(CN3CCN(c4ccccc4)CC3)n2Cc2ccccc2F)n(C)c1=O	-23%	1%	x	-17%
O=C(COC(=O)c1ccc(O)cc1)c1ccc(S(=O)(=O)N2CCCCC2)cc1	-6%	4%	u	2.9µM*
c1cncc(-c2nc(NCc3ccc4c(c3)OCO4)c3ccccc3n2)c1	-7%	-3%	10µM*	13µM*
CCc1ccc(C(=O)CSc2nc3ccccc3c(=O)[nH]2)cc1	-8%	-7%	10µM*	x

Assay outcomes deposited in PubChem by National Center for Advancing Translational Sciences (NCATS).
